# According to PubChem BioAssay:
# A number with no mark means an inactive call. Calls of active or inactive are those of the source.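 Rule for the calls: active = inhibition at or above 50% relative to wild type and mutant plate controls; inactive = inhibition below 50%.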
# Test: inhibitors of Chlamydomonas gravitaxis, primary screen, whole organism, Chlamydomonas reinhardtii, WT vs cilia-less mutant, absorbance, 96-well (AID 463189);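 note: 0% = wild type cc124 cells in DMSO and 100% = ciliumless bld1 mutant cells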
# Conditions: OD600 absorbance, 2 days, at 10 µM, stronger effect = higher value
row,Structure (SMILES),inhibition
1,CN1C2CCC1CC(OC(=O)c1cc(Cl)cc(Cl)c1)C2 (configuration not stated),116% (active)
2,C[C@@H]1O[C@@H](O[C@H]2C[C@@H](O)[C@]3(CO)[C@H]4[C@H](O)C[C@]5(C)[C@@H](C6=CC(=O)OC6)CC[C@]5(O)[C@@H]4CC[C@]3(O)C2)[C@H](O)[C@H](O)[C@H]1O,6.79%
3,NC(CCP(=O)(O)O)C(=O)O (configuration not stated),17.2%
4,CN1CCC23CCCC[C@H]2C1Cc1ccc(O)cc13 (some centres not stated),-3.02%
5,COc1cc(CC(C)N)c(OC)cc1I (configuration not stated),-7.42%
6,NC(=O)c1cc(N2CC2)c([N+](=O)[O-])cc1[N+](=O)[O-],-4%
7,NCC(O)c1ccc(O)cc1 (configuration not stated),5.37%
8,CCOC(=O)c1ncn2c1[C@@H]1CCCN1C(=O)c1cc(OC)ccc1-2,6.1%
9,NC(=O)c1ccc(OCC(O)CN2CC=C(c3ccc(F)cc3)CC2)cc1 (configuration not stated),-9.43%
10,CCCN(CCC)C1Cc2cc(OC)c(OC)cc2C1,-11.6%
11,C[C@]12Cc3cn4c(nc3C=C1CCC1C2CC[C@@]2(C)[C@H]1CC[C@@]2(O)C#N)nc1ccccc14 (some centres not stated),72.1% (active)
12,Oc1ccc2c3c1O[C@H]1c4oc5ccccc5c4C[C@@]4(O)C(C2)N(CC2CC2)CCC314 (some centres not stated),3.38%
13,CN(C(=O)Cc1ccc(Cl)c(Cl)c1)C(CN1CCCC1)c1cccc(OCC(=O)O)c1 (configuration not stated),4.68%
14,NCC(O)c1cc(O)c(O)cc1F (configuration not stated),1.21%
15,c1ccc2c(c1)[I+]c1ccccc1-2,152% (active)
16,CN1C[C@@H](CS(=O)(=O)N(C)C)C[C@@H]2c3cccc4c3c(cn4C)C[C@H]21,4.5%
17,C[Se]C[C@H](N)C(=O)O,1.72%
18,CC(=O)OCC1=C(C(=O)[O-])N2C(=O)[C@@H](NC(=O)CCC[C@@H](N)C(=O)[O-])[C@H]2SC1.[Zn+2],3.46%
19,CCC1(c2ccc(N)cc2)CCC(=O)NC1=O (configuration not stated),-0.133%
20,C=CCN1CC[C@]23CCCCC2[C@H]1Cc1ccc(O)cc13 (some centres not stated),7.64%
21,NNC(N)=O,1.88%
22,NC(=O)CN1CC(O)CC1=O (configuration not stated),9.01%
